Several values for one entry are separate records, joined by “and”; a condition that tells them apart may be missing. Equal entries are not always repeated. Screen size: about 420,000 compounds; about 64,000 (15%) were called active. Inconclusive results (about 27%) are left out. Calls follow the shape of the dose curve; as a rule, active = well fitted inhibition curve with a large enough effect; inconclusive = small, poorly fitted or top-dose-only effect; inactive = flat fitted curve, though single readings scatter. Not all results are given here.
Assay: qHTS for Inhibitors of human tyrosyl-DNA phosphodiesterase 1 (TDP1): qHTS in cells in absence of CPT; also: nearly all actives have a fitted effect of over 55% in size
Settings: DT40 Tdp1-/- hTDP1 cells, no CPT, ATP luminescence, 48 h; activity change, negative = growth inhibition: at 46.2 µM (top of the series)
Procedure, shortened: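 No-CPT arm: Tdp1-/-;hTDP1 DT40 cells (400/well) plus compounds, incubated ≥48 hr at 37 °C. Readout CellTiter-Glo luminescence.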
% is scaled to controls: 0 for no effect and ±100 for the full control effect; potency is read from the fitted curve at half-maximal effect.

| Structure (SMILES) | activity change, negative = growth inhibition | Potency |
| --- | --- | --- |
| COc1ccc(Nc2cc(Cl)ccc2C(=O)O)cn1 | 20.2% (inactive) |  |
| CN1C(=O)C2(OCCCO2)c2cc(Cl)ccc21 | 7.23% (inactive) |  |
| Cc1cc(-c2ccccc2)nc(N2CCC(C(=O)NC34CC5CC(CC(C5)C3)C4)CC2)n1 | -23.1% (inactive) |  |
| CCC(C(=O)NCc1ccccc1)n1c(Cc2cc(F)cc(F)c2)nc2ccccc21 (centres undefined) |  | 16.4 µM (active) |
| CSc1sc(C(=O)NC(=O)NCc2cccnc2)c(C)c1-c1ccon1 | -28.8% (inactive) |  |
| COC(=O)c1c(C(=O)OC)c2n(c1C)CCS2 | -16.7% (inactive) |  |
| COc1ccc(C(=O)OCC(=O)Nc2cccc(C(C)=O)c2)cc1OC | -22% (inactive) |  |
| CC1CN(C(=S)Nc2cccc(F)c2)CC(C)O1 (centres undefined) | -12.5% (inactive) |  |
| Cc1cccc(CSc2nc3ccncc3n2Cc2ccc(C(=O)O)cc2)c1 | -2.18% (inactive) |  |
| COc1c(C(=O)N2CCCC2)ccc2ccccc12 | -25.1% (inactive) |  |
| COc1ccc(OC)c(CN2CCN(C(=O)CNC(=O)c3cc(C)cc(C)c3)CC2)c1 | -16.9% (inactive) |  |
| CCN(CC)C(=O)CSC1c2ccccc2C(=O)N1c1ccccc1 (centres undefined) | -17.6% (inactive) |  |
| CC1CC(C)(C)CC2(C1)NC(=O)N(CC(=O)Nc1nccs1)C2=O (centres undefined) | 3.31% (inactive) |  |
| CCC1(CC)NC(=O)N(CC(=O)OCC(=O)Nc2ccc(C(F)(F)F)cc2)C1=O | -10.4% (inactive) |  |
| C#CCOCCOCCOCCNc1nc(N2CCN(C(=O)C([C@@H](C)CC)n3cc(C(N)COC(=O)C(F)(F)F)nn3)CC2)nc(N2CCN(C(=O)[C@H](CCCCN)n3cc(C(N)CC(C)C)nn3)CC2)n1 (some centres undefined) | -1.26% (inactive) |  |
| N#Cc1ccc(C(=O)Nc2cccc3cccnc23)c(F)c1 | 12.3% (inactive) |  |
| CCn1nccc1C(=O)Nc1ccc(Cl)c(Cl)c1 | -15.9% (inactive) |  |
| O=C(NCc1ccc(Cl)cc1)C1CCN(S(=O)(=O)c2cccs2)CC1 |  | 23.1 µM (active) |
| Cc1cc(/C=C2/SC(=O)N(CC(=O)N3CCCC3)C2=O)c(C)n1C | -8.02% (inactive) |  |
| COc1ccccc1N1CC(C(=O)NCCN2C(=O)S/C(=C\c3cccnc3)C2=O)CC1=O (centres undefined) | -19.7% (inactive) |  |
| Cc1cccc(CC(=O)N2CCN=C2SCc2ccc([N+](=O)[O-])cc2)c1 |  | 16.4 µM (active) |
| O=C(NCCc1nnc2ccc(SCC(=O)N3CCOCC3)nn12)c1ccccc1 | 18.7% (inactive) |  |

| Structure (SMILES) | activity change, negative = growth inhibition | Potency |
| --- | --- | --- |
| O=C(CNC(=O)[C@@H]1Cc2ccccc2CN1)NC1CCCCC1 | -17.6% (inactive) |  |
| COC(=O)C1=C(C)N(C)C(C)=C(C(=O)OC)C1c1cccc(Br)c1 | -23.5% (inactive) |  |
| CCCCn1c(=O)c(C(C)=O)c(O)c2ccccc21 | -5.9% (inactive) |  |
| CCCNC(=O)C1(C)CCN(Cc2ccc(Cl)c(Cl)c2)C1 (centres undefined) |  | 20.6 µM (active) |
| Cc1ccc(C)c(NC(=O)C2Cc3ccccc3CN2C(=O)OCc2ccccc2)c1 (centres undefined) |  | 20.6 µM (active) |
| O=c1[nH]c(-c2ccccc2)c(-c2ccccc2)[nH]1 | -27.8% (inactive) |  |
| O=c1cc(-c2ccccc2)n2c(SCc3ccccc3)nnc2[nH]1 | 1.75% (inactive) |  |
| CC(C)OC(=O)c1ccc(NCc2cc(O)ccc2O)cc1Cl |  | 2.59 µM (active) |
| CC(C)C(NC(=O)c1c(F)cccc1F)C(=O)NNC(=O)c1ccccc1 (centres undefined) | 11.9% (inactive) |  |
| CCOC(=O)C1CCN(C(=O)Nc2ccc(Cl)cc2)CC1 | -21.3% (inactive) |  |
| CC1(C)CCSC(/C=C/c2ccccc2)=N1 |  | 4.61 µM (active) |
| Cc1cc(Nc2ccccc2)n(CCC#N)n1 | -13.7% (inactive) |  |
| CC(C)(C)c1ccc(C(=O)C[n+]2cccc3cc(Cl)ccc32)cc1 |  | 4.47 µM (active) |
| O=C(c1cc2cc(F)ccc2[nH]1)N1CCN(c2ccc(F)cc2)CC1 | 7.44% (inactive) |  |
| CC(=O)Nc1ccc(NC(=O)CN2C(=O)COc3ccc(S(=O)(=O)N4CCCCC4)cc32)cc1 | 8.59% (inactive) |  |
| CCc1ccc(S(=O)(=O)c2nnn3c2nc(NCc2ccccc2OC)c2cc(Cl)ccc23)cc1 | -12.5% (inactive) |  |
| O=C(NCc1ccc2c(c1)OCO2)c1c(-c2ccsc2)sc2ccccc12 |  | 14.6 µM (active) |
| CCCCC/C=C\C/C=C\CCCCCCCCCC(=O)O | 6.04% [at 4.12 µM] (inactive) |  |
| O=S(=O)(NCCS(=O)(=O)N1CCN(c2ccccc2)CC1)c1ccc(Cl)cc1 | -19.2% (inactive) |  |
| O=C(CN1C2CCC1CC(NC(=O)C1CC1)C2)NCc1ccccc1 (centres undefined) | 1.04% (inactive) |  |
| CC(C)(CNC(=O)CNC(=O)C1CCCCC1)N1CCOCC1 | -16.2% (inactive) |  |
| Cc1ccc(NC(=O)OCc2cncs2)cc1 | -3.53% (inactive) |  |

| Structure (SMILES) | activity change, negative = growth inhibition | Potency |
| --- | --- | --- |
| COCCCNc1nc2ccccc2nc1NS(=O)(=O)c1ccc(F)cc1 | -1.47% (inactive) |  |
| COc1ccc(-c2cc(C(=O)NCc3ccco3)no2)cc1OC | -3.72% (inactive) |  |
| COc1cccc(-c2nc(CS(=O)(=O)CC(=O)NCCc3ccc(OC)c(OC)c3)c(C)o2)c1 | -28.5% (inactive) |  |
| CN1CCN(c2ncc3c(n2)CC(c2ccccc2F)CC3=O)CC1 (centres undefined) |  | 18.4 µM (active) |
| O=C(OCC(=O)N1CCN(c2ccccc2)CC1)c1ccc([N+](=O)[O-])s1 |  | 4.61 µM (active) |
| Cc1ccc(NC(=O)/C(=C\c2ccccc2)NC(=O)c2ccco2)cc1 | 8.92% (inactive) |  |
| COc1cc(C=NC2CCCCC2)ccc1O | -20.7% (inactive) |  |
| Cc1ccc(CSc2nnc(-c3cnccn3)n2C)cc1 | -21.9% (inactive) |  |
| Nc1cccc2c1C(=O)N(Cc1nnc(-c3ccccc3Br)o1)C2=O | -15.5% (inactive) |  |
| Cn1c(=O)n(C)c2cc(C(=O)Nc3ccc(Br)cc3)ccc21 | -23% (inactive) |  |
| COc1ccc(OC)c(NC(=O)c2cc(-c3cc(F)ccc3OCC3CCCO3)n[nH]2)c1 (centres undefined) |  | 9.2 µM (active) |
| CC1=NNC(=O)C1CCC(=O)N/N=C\c1cccc(Cl)c1 (centres undefined) | 6.28% (inactive) |  |
| CCOC(=O)c1c(S(=O)(=O)N2CCCC(C(=O)NCc3ccc(F)cc3)C2)c(C)n(CC)c1C (centres undefined) | -20.8% (inactive) |  |
| COc1ccc(CCNS(=O)(=O)c2ccc(F)cc2)cc1OC | -4.13% (inactive) |  |
| COc1ccc(C(CNC(=O)c2ccc(S(=O)(=O)Nc3ccccc3C)cc2)N2CCOCC2)cc1 (centres undefined) | -29.7% (inactive) |  |
| Cc1ccc(C(=O)C[n+]2cc(-c3ccccc3)n3c2CCCCC3)cc1 |  | 3.16 µM (active) and 1.46 µM (active) |
| CCn1c(SCC(=O)N2CCCC2=O)nc2ccccc21 | 9.74% (inactive) |  |
| Cc1cccc(C)c1NC(=O)CNC(=O)c1ccc2c(c1)OCCO2 | -2.88% (inactive) |  |
| CC1=CC=CC2=N/C(=N\S(=O)(=O)c3ccc(F)cc3F)c3ccccc3CN12 | -23.1% (inactive) |  |
| C/C=C(/C)C(=O)OC1Cc2c(ccc3ccc(=O)oc23)OC1(C)C (centres undefined) | -0.964% (inactive) |  |
| O=C(N/N=C/c1ccc(Cl)c(Cl)c1)c1ccc2nc[nH]c2c1 |  | 23.1 µM (active) |
| O=S(=O)(Nc1ccccn1)c1cccc(S(=O)(=O)c2ccc(Cl)cc2)c1 | -14% (inactive) |  |

| Structure (SMILES) | activity change, negative = growth inhibition | Potency |
| --- | --- | --- |
| COc1cccc(COC(=O)C2CCN(S(=O)(=O)c3cccs3)CC2)c1OC | 0.105% (inactive) |  |
| C[C@H](NC(=O)c1[nH]cnc1C(=O)Nc1nccs1)c1ccccc1 | -19.2% (inactive) |  |
| COC(=O)/C=C(\Oc1ccccc1)C1(O)CCCCC1 | -6.36% (inactive) |  |
| CCC(C)N1CC(=O)N2Cc3[nH]c4ccccc4c3C[C@H]2C1=O (some centres undefined) | -16.6% (inactive) |  |
| c1ccc(CN=C2Nc3ccccc3CS2)nc1 | -15.1% (inactive) |  |
| CC(=O)NC(c1cccc(F)c1)c1nc(-c2cccc(F)c2)cs1 (centres undefined) | -20.2% (inactive) |  |
| Cc1ccc(Nc2nc(N)nc(CSc3nnc(C)s3)n2)cc1 | -20.7% (inactive) |  |
| CCOC(=O)N1CCN(CC(=O)Nc2cc(C)nn2-c2nc3ccccc3s2)CC1 |  | 23.1 µM (active) |
| Cc1ccc(C(=O)Nc2ccc3[nH]c(=O)c(=O)[nH]c3c2)cc1 | 1.61% (inactive) |  |
| COc1ccc(Cn2c(=O)cc(C)[nH]c2=S)cc1 | 12% (inactive) |  |
| CCS(=O)(=O)c1ccc2c(c1)N(S(=O)(=O)c1ccccc1)CC(C(=O)O)O2 (centres undefined) | -5.4% (inactive) |  |
| O=C(O)CSC(NC(=O)c1cccnc1)(C(F)(F)F)C(F)(F)F | -1.73% (inactive) |  |
| Cc1ccc(NC(=O)OCCNC(=O)c2ccncc2)cc1 | -1.06% (inactive) |  |
| O=c1oc2ccccc2cc1-c1csc(Nc2ccc(O)cc2)n1 |  | 8.2 µM (active) |
| COc1ccc(NC(=O)NN2CCN(C)CC2)c(OC)c1 | 22.4% (inactive) |  |
| CCCCOc1ccc(C(=O)Nc2cccc(-c3nc4ccccc4o3)c2C)cc1 | -15% (inactive) |  |
| O=c1c2[nH]c3ccc(Cl)cc3c2ncn1Cc1ccccn1 | 7.63% (inactive) |  |
| COc1ccc2c(C)c(CCC(=O)NC3CC3)c(=O)oc2c1C |  | 16.4 µM (active) |
| CC(=O)Nc1ccc(NC(=O)CSCc2cnn(-c3ccccc3)c2-n2cccc2)cc1 | -14.5% (inactive) |  |
| CCCCNC(=O)CCn1c(=S)[nH]c2cc3c(cc2c1=O)OCO3 | -3.61% (inactive) |  |
| CCN(C(=O)COC(=O)C1CCN(S(=O)(=O)c2ccc(C)c(C)c2)CC1)C1CCS(=O)(=O)C1 (centres undefined) | -4.69% (inactive) |  |
| COc1ccc2nc(SCC(=O)Nc3c(C)cc(C)cc3C)[nH]c2c1 | -13.8% (inactive) |  |

| Structure (SMILES) | activity change, negative = growth inhibition | Potency |
| --- | --- | --- |
| O=C1Cc2cc(S(=O)(=O)Nc3ccc(OC(F)(F)F)cc3)cc3c2N1CCC3 |  | 18.4 µM (active) |
| O=C(O)Cc1csc(NC(=O)CSc2nnnn2-c2ccc(O)cc2)n1 | -9.95% (inactive) |  |
| CCCN=C1N(C)C[C@@H]2[C@@H]3C(=O)N(Cc4ccccc4)C(=O)[C@@H]3[C@](C)(C(=O)OC)N12 | 2.25% (inactive) |  |
| Cc1c(NC(=O)c2coc(=O)c(Br)c2)c(=O)n(-c2ccccc2)n1C |  | 4.11 µM (active) |
| COc1cc(OC)c(NC(=O)c2c3c(nn2C)-c2ccccc2SC3)cc1Cl |  | 16.4 µM (active) |
| CCc1ccccc1N(CC(=O)NCCSCc1ccco1)S(C)(=O)=O | -5.54% (inactive) |  |
| COc1ccc(CN2CCCC(C(=O)c3ccc(Cl)cc3)C2)cc1Cn1cncn1 (centres undefined) |  | 18.4 µM (active) |
| Cc1nn(-c2ccccc2)c(Cl)c1/C=N/NC(=O)c1nn(C)cc1[N+](=O)[O-] | -28.7% (inactive) |  |
| Cc1cc(NC(=O)CSc2nnc(Nc3ccccc3F)s2)no1 | 10.2% (inactive) |  |
| CCC(C)(C)NC(=O)/C=C/c1cc(OC)c(OC)c(S(=O)(=O)N2CCc3ccccc32)c1 | -16% (inactive) |  |
| CC(C)(C)NC(=O)NC(=O)COC(=O)Cc1ccc(Cl)cc1Cl | -0.501% (inactive) |  |
| CC(C)(O)C#Cc1ccc(CNC[C@H]2O[C@@H](n3cnc4c(=O)[nH]c(N)nc43)[C@H](O)[C@@H]2O)s1 | 2.14% (inactive) |  |
| Cc1ccc(-c2nnn(CC(=O)N(CCO)C(C(=O)NC(C)(C)C)c3ccncc3)n2)cc1 (centres undefined) | 4.49% (inactive) |  |
| CCN1C[C@@H]2[C@@H]3C(=O)N(Cc4ccccc4)C(=O)[C@@H]3[C@](C)(C1=O)N2C(=O)c1ccc(C(C)(C)C)cc1 | -28% (inactive) |  |
| Cc1cc(C)c(NC(=O)c2cc3sc(Cl)cc3n2C)c(C)c1 | -14.2% (inactive) |  |
| Cc1ccc(C)c(-n2ccnc2SCC(N)=O)c1 | -0.269% (inactive) |  |
| Cc1csc(-c2coc3cc(O[C@@H]4O[C@H](CO)[C@@H](O)[C@@H](O)[C@H]4O)ccc3c2=O)n1 | 1.27% [at 9.04 µM] (inactive) |  |
| COc1ccc(CNc2nc(-c3ccc(Cl)cc3)cc(C(F)(F)F)n2)cc1 |  | 18.4 µM (active) |
| COc1ccc(CCNC(=O)c2cn(C)c3ccc(S(=O)(=O)N(C)C4CCCCC4)cc3c2=O)cc1OC | -15.7% (inactive) |  |
| O=C(c1cccc([N+](=O)[O-])c1)N1CCN(C(=O)c2ccco2)CC1 | -8.93% (inactive) |  |
| COc1cccc(NC(=O)C(Sc2nnnn2C)c2ccccc2)c1 (centres undefined) | 10.7% (inactive) |  |

Reference: PubChem BioAssay AID686978 (National Center for Advancing Translational Sciences (NCATS), 2013)
